Data on 64 molecules can be found in PubChem BioAssay AID504327 (National Center for Advancing Translational Sciences (NCATS), 2011).

In all, about 390,000 compounds went through this assay and about 820 (0.21%) were called active. Another 3% or so got no clear call; they are omitted. The call rests on the fitted dose curve; in most records, active means well fitted inhibition curve with a large enough effect; inconclusive means small, poorly fitted or top-dose-only effect, or another doubt; inactive means no such curve, though single readings can be large or run the other way. The entries come from a sample that favours actives as a whole. Entries that show only a call come without a potency.
Potency means the concentration at half of the fitted maximal effect.

Histone acetyltransferase KAT2A (Homo sapiens), sequence (Q92830 whole entry, looked up): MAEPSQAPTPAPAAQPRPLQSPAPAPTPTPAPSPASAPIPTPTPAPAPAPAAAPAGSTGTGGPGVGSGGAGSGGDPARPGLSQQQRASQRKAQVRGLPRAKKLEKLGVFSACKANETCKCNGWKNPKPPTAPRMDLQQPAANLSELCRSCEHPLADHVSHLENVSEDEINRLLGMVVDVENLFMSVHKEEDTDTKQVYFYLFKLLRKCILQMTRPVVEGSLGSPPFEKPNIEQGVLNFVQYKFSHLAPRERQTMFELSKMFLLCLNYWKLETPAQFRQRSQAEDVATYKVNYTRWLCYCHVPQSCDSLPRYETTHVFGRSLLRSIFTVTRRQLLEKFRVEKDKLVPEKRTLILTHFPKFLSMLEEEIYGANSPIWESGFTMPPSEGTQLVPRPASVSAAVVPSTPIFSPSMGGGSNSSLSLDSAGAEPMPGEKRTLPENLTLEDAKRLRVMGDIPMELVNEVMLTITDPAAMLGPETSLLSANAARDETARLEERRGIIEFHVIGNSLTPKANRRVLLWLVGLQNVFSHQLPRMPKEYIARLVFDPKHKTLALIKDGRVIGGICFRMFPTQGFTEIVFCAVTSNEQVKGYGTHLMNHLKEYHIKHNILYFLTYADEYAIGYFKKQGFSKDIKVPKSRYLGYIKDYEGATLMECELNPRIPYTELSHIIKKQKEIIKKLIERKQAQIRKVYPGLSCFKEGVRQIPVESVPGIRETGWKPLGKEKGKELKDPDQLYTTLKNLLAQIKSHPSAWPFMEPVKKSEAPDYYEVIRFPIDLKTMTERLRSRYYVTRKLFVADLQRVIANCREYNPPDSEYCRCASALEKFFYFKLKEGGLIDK

The assay has as its target Histone acetyltransferase KAT2A (Homo sapiens) (UniProt Q92830). The assay is described as follows: qHTS Assay for Inhibitors of GCN5L2. Particulars: GCN5L2 HAT assay, ThioGlo1 CoA-SH fluorescence; series mostly up to 58.9 µM. The text has this: Histone acetyltransferase (HAT) enzymes transfer a […] group from acetyl-coenzyme A to the epsilon-amino group of conserved lysine residues of N-terminal histone tails. Acetylation results in charge neutralization of this positively charged amino acid, decreasing interactions with the […] backbone and making the DNA more accessible for transcription. HATs have been recognized as an emerging drug target for treatment of cancer, diabetes, asthma, chronic obstructive pulmonary disease, cardiac disease, and viral infection. Protein identified with HAT activity include the […] like 2 (GCN5L2, a.ka. Histone acetyltransferase KAT2A) which acetylates histone H3 at Lys9, 14, 18, 13, and to lesser extent histones H4 and H2B. This activates transcription of the gene by modulating chromatin structure and installing the acetyllysine recognition mark for bromodomain-containing coactivator proteins.
A quantitative high throughput screen was developed to identify small molecule inhibitors. The assay is based on the principle that it measures formation of reduced CoA with the pro-fluorescent maleimide derivative ThioGlo1 that becomes fluorescent upon reaction with the free thiol of CoA.
A large number of artifacts are expected in this primary screen, compounded by the assay format (fluorescent artifacts) and by the high top concentration tested for each substance. This BioAssay data deposition should be used with caution, and counterscreen and secondary assay validation is essential since very few actives from the primary screen are expected to be true inhibitors of GCN5L2.
[2] Yasgar, et al. Compound Management for Quantitative High-Throughput Screening. JALA. 2008 Apr;13(2):79-89.
[3] Inglese, et al. Quantitative high-throughput screening: a titration-based approach that efficiently identifies biological activities in large chemical libraries. Proc Natl Acad Sci. 1;103(31):11473-8. 2006. PMID: 16864780
NIH Molecular Libraries Probe Production Network [MLPCN]
NIH Chemical Genomics Center [NCGC]
Structural Genomics Consortium (SGC)
To each well of a 1,536w plate, 3ul of GCN5L2 (final concentration 20nM, in 50mM HEPES, 0.1mM EDTA (pH 7.5), 0.01% Tween-20 buffer) are added using a Kalypsys dispenser. Only buffer is added to some wells as a control. A Kalypsys pin-tool transferred 23nl of library compound solution in DMSO to each well, as well as the control inhibit garcinol. . Following a 15 min incubation of enzyme with compounds at room temperature, 1ul mixture of ThioGlo1 (50uM final), H3(1-25) peptide (75uM final), and Acetyl-CoA (70uM final) is added. Plates are read immediately on the ViewLux (PerkinElmer) (Ex340nm/Em540nm) for a 0 min read, incubated for 20 min at room temperature, and read again on the ViewLux with the same settings. The initial read was carried out to identify compounds that are potentially fluorescent.
In the case of `O=C1OC(C(O)CO)C(O)=C1O` (centres undefined), the Potency entry is “inactive”.
As to `CC1=C(/C=C/C(C)=C/C=C/C(C)=C/C=C/C=C(C)/C=C/C=C(C)/C=C/C(=O)[C@]2(C)C[C@@H](O)CC2(C)C)C(C)(C)C[C@H](O)C1`, the Potency result is “inactive”.
The value for `CS(=O)(=O)N1CCC2(CC1)CN(Cc1ccccc1)C2` was “inactive”; that for `O=C(CN(c1cc(C(F)(F)F)ccc1Cl)S(=O)(=O)c1ccccc1)NCc1cccnc1` was “inactive”.
With `Cc1cn([C@H]2CC(F)[C@@H](CO)O2)c(=O)[nH]c1=O` (some centres undefined) the entry was “inactive”.
With `COc1cc(OC)cc(C(=O)NC(=S)N2CCN(c3ccc(C(F)(F)F)cc3[N+](=O)[O-])CC2)c1` the figure was 2 µM (active).
Regarding `CCOC(=O)Cn1c(=O)sc2cccc(Cl)c21`, the Potency entry was “inactive”.
With `CCOc1ccc(NC(=O)c2ncoc2-c2ccco2)cc1` the entry was “inactive”; with `CCNc1ncc2ncc(=O)n(Cc3cccc(OC)c3)c2n1`, “inactive”.
With `Nc1ncnc2c1c(I)cn2[C@@H]1C[C@H](N)[C@@H](O)[C@H]1O` the entry was “inactive”; with `CC(CCC(=O)O)C1CCC2C3C(O)C[C@@H]4CC(O)CC[C@@]4(C)C3CC[C@@]12C` (some centres undefined), “inactive”.
With `CC1OC(OCC2OC(Oc3c(-c4ccc(O)c(O)c4)oc4cc(O)cc(O)c4c3=O)C(O)C(O)C2O)[C@@H](O)C(O)C1O` (some centres undefined) the entry was “inactive”; with `C=C1O[C@@](CO)(n2cnc3c(N)ncnc32)[C@H](O)[C@@H]1O`, “inactive”; with `CN1CCN2c3ccccc3Cc3ccccc3[C@@H]2C1`, “inactive”.
On to `O=C(/C=C/c1cccc(F)c1)NC1CC1`, for which the Potency result is “inactive”.
On to `C[C@@H]1C(c2ccc(F)cc2)=NN(c2ccc(Br)cc2)[C@H]1C(=O)N1CCOC1=O`, for which the Potency entry was “inactive”.
In the case of `FCOC(C(F)(F)F)C(F)(F)F`, the Potency entry was “inactive”.
In the case of `O=Cc1c(Nc2ccccc2Cl)nc2ccccn2c1=O`, the Potency is 22.4 µM (active).
The value for `c1ccc2c(Nc3ccncc3)nc(-c3ccoc3)nc2c1` was “inactive”; that for `Cc1ccc(CC2(O)CCN(CCOc3ccc(O)cc3)CC2)cc1` was “inactive”; that for `N#CCCn1c(=O)c(-c2cc(F)cc(F)c2)nc2cnc(Oc3ccccc3)nc21` was “inactive”.
The value for `Cc1ccc(-c2nn(-c3ccccc3)cc2/C=C2\SC(=S)N(CCCCCC(=O)O)C2=O)o1` was 25.1 µM (active); that for `O=C(c1csnn1)N1CCC[C@@]2(CCN(c3cccc(-c4ccccc4)c3)C2)C1` was “inactive”; that for `COc1ccc(NC(=O)COCc2cc(-c3ccco3)on2)cc1` was “inactive”.
With `CCCCCCCC/C=C\CCCCCCCC(=O)OC[C@H](CO)OC(C)=O` the entry was “inactive”; with `O=C1NS(=O)(=O)c2ccccc21`, “inactive”.
`C=C(C)C1CC=C(CO)CC1` (centres undefined): the Potency entry was “inactive”.
The value for `C=CCC1CCC(=O)N2CCCC12` (centres undefined) was “inactive”.
The value for `COc1ccc(CNc2ncnc3ccc(-c4cccnc4)cc23)c(OC)c1` was “inactive”; that for `Cc1ccc(/C(=C/CN2CCCC2)c2ccccn2)cc1` was “inactive”.
With `CN1CCN(c2ncc3nc(-c4ccc(Cl)cc4)c(=O)n(-c4ccccc4)c3n2)CC1` the entry was “inactive”; with `O=C(Nc1cccc(C(F)(F)F)c1)c1ccc(N2CCNCC2)c([N+](=O)[O-])c1`, “inactive”.
As to `CCNc1ncc2nc(CCc3ccccc3)c(=O)n(-c3ccc(OC)cc3)c2n1`, the Potency entry was “inactive”.
Regarding `O=C(Cc1ccc(S(=O)(=O)N2CCOCC2)s1)N1CCN(c2ccc(C(F)(F)F)cc2[N+](=O)[O-])CC1`, the Potency result was “inactive”.
With `COc1cccc(Nc2ncc3ncc(=O)n(C4CC4)c3n2)c1` the entry was “inactive”.
With `O=c1c(-c2ccc(F)cc2)nc2cnc(N3CCNCC3)nc2n1Cc1cccs1` the entry was “inactive”; with `CC(C)c1ccc(Cn2c(COc3ccccc3)nc3ccccc32)cc1`, “inactive”.
With `CCOCCOC(=O)C(C)Oc1ccc(Oc2ncc(C(F)(F)F)cc2Cl)cc1` (centres undefined), the Potency entry was “inactive”.
Regarding `Nc1nc2nc(Cl)[nH]c2c(=O)[nH]1`, the Potency result is “inactive”.
As for `CCCCCCCCCCCC(=O)O`, the Potency result is “inactive”.
The value for `Cn1cc(-c2nc3cnc(N4CCNCC4)nc3n(CCc3ccccc3)c2=O)c2ccccc21` was “inactive”; that for `Nc1ncnc2c1ncn2C1CC(O)C(CO)O1` (centres undefined) was “inactive”; that for `CC1(C)OC2CC3C4CCC5=CC(=O)CCC5(C)C4(F)C(O)CC3(C)[C@]2(C(=O)CCl)O1` (some centres undefined) was “inactive”.
The value for `CC(C)C(NS(=O)(=O)c1ccc(-c2ccc(Br)cc2)cc1)C(=O)O` (centres undefined) was “inactive”.
With `CCCCOc1ccc(Cn2c(=O)oc3ccc(C)cc32)cc1OC` the entry was “inactive”.
As for `O=P(O)(O)C(O)c1ccc2ccccc2c1` (centres undefined), the Potency result is “inactive”.
For the molecule `CC(=O)N(c1ccc2oc(=O)sc2c1)S(=O)(=O)c1ccc(C)cc1`, the Potency entry was “inactive”.
The value for `Cc1ccc(Cl)cc1NC(=O)C(C)n1nnc2sc(-c3ccccc3)cc2c1=O` (centres undefined) was 31.6 µM (active); that for `COc1ccc(CCCOC(Cn2ccnc2)c2ccc(OC)cc2)cc1` (centres undefined) was “inactive”.
On to `COCCn1c(=O)c(-c2cccs2)nc2cncnc21`, for which the Potency result is “inactive”.
As to `COc1ccc2[nH]cc(CCNc3nc(-c4cccc(NS(C)(=O)=O)c4)nc4ccccc34)c2c1`, the Potency result was “inactive”.
`CC(C)C1=CC2=CC[C@@H]3[C@](C)(CO)CCC[C@]3(C)C2CC1` (some centres undefined): the Potency result was “inactive”.
Regarding `CC(C)(O/N=C(\C(=O)N[C@@H]1C(=O)N2C(C(=O)[O-])=C(C[n+]3ccccc3)CS[C@@H]12)c1csc(N)n1)C(=O)O`, the Potency result was “inactive”.
The value for `Cc1c(C(=O)OC(C)C)sc(NC(=O)c2cccnc2)c1C#N` was 3.16 µM (active); that for `Nc1nc2c(nc(Cl)n2C2OC(CO)C(O)C2O)c(=O)[nH]1` (centres undefined) was “inactive”.
With `O=C(c1ccco1)N1CCC[C@@]2(CCN(c3ccccc3)C2)C1` the entry was “inactive”.
The value for `Oc1c(Cl)cc(Cl)c(Cl)c1Cc1c(O)c(Cl)cc(Cl)c1Cl` was 12.6 µM (active); that for `OCC(CO)NC1C[C@](O)(CO)[C@@H](O)[C@H](O)[C@H]1O` (some centres undefined) was “inactive”; that for `Cc1ccccc1CSCCNC(=O)c1ccc(N(C)S(=O)(=O)c2ccccc2)cc1` was 2.24 µM (active).
Take `CC(=O)OCC(=O)[C@@]1(O)CCC2C3CCC4=CC(=O)CC[C@]4(C)C3C(=O)C[C@]21C` (some centres undefined): the Potency entry was “inactive”.
Regarding `COCCn1c(=O)c(-c2ccccc2)nc2cnc(N3CCOCC3)nc21`, the Potency result is “inactive”.
The value for `Fc1ccc(Cl)cc1-c1nc(Nc2ccncc2)c2nccnc2n1` was “inactive”; that for `C[C@]12CC[C@@H]3C(=CCc4cc(O)ccc43)[C@@H]1CCC2=O` was “inactive”; that for `Cc1ccccc1NC(=O)c1cnn(-c2ccccc2)c1NC(=O)c1ccco1` was “inactive”.
